Here are results for one sequence from article PMC7862700, “An all-to-all approach to the identification of sequence-specific readers for epigenetic DNA modifications on cytosine”.

What all share (assay): DAPPL (digital affinity profiling via proximity ligation, sequencing); 10 mM Tris-HCl pH 7.5, 50 mM NaCl, 1 mM DTT, 4% glycerol, room temperature, 30 min; GST-TFs on glutathione beads, 16-mer random dsDNA library, 0.1% formaldehyde crosslink after washing; high values mean tight binding
In assay [1] the target is T1, FLI1 (Homo sapiens, UniProt Q01543 1-452).
T1 sequence: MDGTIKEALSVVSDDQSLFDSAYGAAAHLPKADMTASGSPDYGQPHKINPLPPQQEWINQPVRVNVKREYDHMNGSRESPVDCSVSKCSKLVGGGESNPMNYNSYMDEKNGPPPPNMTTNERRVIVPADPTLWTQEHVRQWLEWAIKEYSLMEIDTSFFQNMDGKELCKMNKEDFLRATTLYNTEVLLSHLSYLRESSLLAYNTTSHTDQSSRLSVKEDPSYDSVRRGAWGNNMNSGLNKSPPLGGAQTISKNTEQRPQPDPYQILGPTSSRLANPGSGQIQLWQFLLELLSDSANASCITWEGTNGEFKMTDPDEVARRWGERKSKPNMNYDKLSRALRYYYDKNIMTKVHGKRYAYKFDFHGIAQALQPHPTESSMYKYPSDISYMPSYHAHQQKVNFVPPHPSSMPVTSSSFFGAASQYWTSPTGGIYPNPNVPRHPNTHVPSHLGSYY
Conditions: protein: recombinant; tags: N-terminal GST; dsDNA, one strand shown. An outline of the steps:
(§1)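 In yeast, human transcription factors were expressed with a GST fusion, then pulled down on glutathione beads and given DNA barcodes. Pooled with a tag-only sample, they were exposed to 200 nmole of a 16-mer random double-stranded DNA library (Tris/NaCl/DTT/glycerol buffer, room temperature, 30 min), washed, crosslinked with 0.1% formaldehyde, proximity-ligated using BsaI/T4 ligase for 1 h at 37 °C, PCR-amplified and read on an Illumina NextSeq500. Each hexamer's frequency of reads for a factor, divided by the matching frequency for the tag-only sample, gives the binding signal.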

Assay [2] concerns the target T2, ELK1 (Homo sapiens, UniProt P19419 1-428).
T2 sequence: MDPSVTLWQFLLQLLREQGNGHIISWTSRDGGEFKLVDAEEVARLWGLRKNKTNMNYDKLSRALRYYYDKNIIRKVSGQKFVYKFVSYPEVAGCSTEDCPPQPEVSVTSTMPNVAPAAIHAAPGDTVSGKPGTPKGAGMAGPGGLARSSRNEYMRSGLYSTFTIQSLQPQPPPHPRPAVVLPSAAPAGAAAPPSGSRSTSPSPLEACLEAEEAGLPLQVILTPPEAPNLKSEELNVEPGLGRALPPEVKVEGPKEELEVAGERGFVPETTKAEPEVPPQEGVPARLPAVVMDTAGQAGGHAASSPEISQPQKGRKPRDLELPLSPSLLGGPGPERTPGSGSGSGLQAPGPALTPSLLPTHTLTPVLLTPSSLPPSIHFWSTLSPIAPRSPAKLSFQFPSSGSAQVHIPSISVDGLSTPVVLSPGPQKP
The settings on record: protein: recombinant; tags: N-terminal GST; dsDNA, one strand shown. The gist of the method:
as §1

Assay [3] deals with T3, GABPA (Homo sapiens, UniProt Q06546 1-454).
T3 sequence: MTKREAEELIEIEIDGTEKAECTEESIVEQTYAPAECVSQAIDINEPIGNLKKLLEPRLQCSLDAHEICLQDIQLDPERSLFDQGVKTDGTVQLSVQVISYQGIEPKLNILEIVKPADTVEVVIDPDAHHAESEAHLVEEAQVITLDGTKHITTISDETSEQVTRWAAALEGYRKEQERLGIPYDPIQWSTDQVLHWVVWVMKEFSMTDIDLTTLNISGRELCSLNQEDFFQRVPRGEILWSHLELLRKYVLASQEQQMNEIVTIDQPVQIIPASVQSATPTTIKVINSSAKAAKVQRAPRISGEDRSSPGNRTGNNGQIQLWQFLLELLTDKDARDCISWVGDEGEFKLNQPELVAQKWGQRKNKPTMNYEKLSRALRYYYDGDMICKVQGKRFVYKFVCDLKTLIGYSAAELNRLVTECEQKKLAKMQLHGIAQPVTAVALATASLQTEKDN
The settings on record: protein: recombinant; tags: N-terminal GST; dsDNA, one strand shown. The gist of the method:
as §1

Assay [4] concerns the target T4, ERG (Homo sapiens, UniProt P11308 1-479).
T4 sequence: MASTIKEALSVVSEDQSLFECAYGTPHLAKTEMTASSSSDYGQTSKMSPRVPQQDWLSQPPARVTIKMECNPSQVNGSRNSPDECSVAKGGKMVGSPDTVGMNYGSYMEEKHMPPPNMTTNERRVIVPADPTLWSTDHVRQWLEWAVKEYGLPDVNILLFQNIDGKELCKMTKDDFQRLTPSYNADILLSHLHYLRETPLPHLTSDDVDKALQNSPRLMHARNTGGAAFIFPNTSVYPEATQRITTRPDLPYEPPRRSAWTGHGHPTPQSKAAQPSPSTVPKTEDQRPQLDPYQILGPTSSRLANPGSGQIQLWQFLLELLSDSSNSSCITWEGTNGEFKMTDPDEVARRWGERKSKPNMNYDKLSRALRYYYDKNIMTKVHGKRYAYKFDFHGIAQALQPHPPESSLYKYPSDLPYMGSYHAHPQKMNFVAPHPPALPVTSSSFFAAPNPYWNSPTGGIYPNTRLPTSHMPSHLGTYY
Conditions: protein: recombinant; tags: N-terminal GST; dsDNA, one strand shown. The gist of the method: as §1

The target in assay [5] is ELF1 (Homo sapiens, UniProt P32519 1-619). The settings on record: protein: recombinant; tags: N-terminal GST; dsDNA, one strand shown. An outline of the steps:
as §1

The target of assay [6] is T5, EHF (Homo sapiens, UniProt Q9NZC4 1-300).
T5 sequence: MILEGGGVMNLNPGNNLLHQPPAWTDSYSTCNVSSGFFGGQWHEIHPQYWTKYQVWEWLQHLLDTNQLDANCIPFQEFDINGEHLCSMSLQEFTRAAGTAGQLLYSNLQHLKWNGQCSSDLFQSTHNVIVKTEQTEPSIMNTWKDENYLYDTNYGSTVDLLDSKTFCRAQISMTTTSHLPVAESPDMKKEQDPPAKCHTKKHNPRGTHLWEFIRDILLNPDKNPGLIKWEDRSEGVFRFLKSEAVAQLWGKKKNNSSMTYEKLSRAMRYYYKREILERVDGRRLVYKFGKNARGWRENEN
The settings on record: protein: recombinant; tags: N-terminal GST; dsDNA, one strand shown. The gist of the method: as §1

Assay [7] addresses SPI1 (Homo sapiens, UniProt P17947 1-270). Conditions: protein: recombinant; tags: N-terminal GST; dsDNA, one strand shown. An outline of the steps: as §1
The target of assay [8] is SPIB (Homo sapiens, UniProt Q01892 1-262). Conditions: protein: recombinant; tags: N-terminal GST; dsDNA, one strand shown. An outline of the steps: as §1
Assay [9] addresses T6, ELK3 (Homo sapiens, UniProt P41970 1-407).
T6 sequence: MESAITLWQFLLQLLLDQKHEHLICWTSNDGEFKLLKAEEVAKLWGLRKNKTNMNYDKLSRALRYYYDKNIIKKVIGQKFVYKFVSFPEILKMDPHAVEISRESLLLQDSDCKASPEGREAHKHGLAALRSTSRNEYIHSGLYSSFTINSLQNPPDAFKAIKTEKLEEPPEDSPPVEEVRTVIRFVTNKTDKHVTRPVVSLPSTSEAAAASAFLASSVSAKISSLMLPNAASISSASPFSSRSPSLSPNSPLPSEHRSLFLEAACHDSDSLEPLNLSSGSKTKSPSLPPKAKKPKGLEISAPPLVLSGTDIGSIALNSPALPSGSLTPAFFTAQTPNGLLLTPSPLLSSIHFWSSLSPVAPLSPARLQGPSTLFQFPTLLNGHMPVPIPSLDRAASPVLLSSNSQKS
The settings on record: protein: recombinant; tags: N-terminal GST; dsDNA, one strand shown. The gist of the method: as §1

In assay [10] the target is T7, FEV (Homo sapiens, UniProt Q99581 1-238).
T7 sequence: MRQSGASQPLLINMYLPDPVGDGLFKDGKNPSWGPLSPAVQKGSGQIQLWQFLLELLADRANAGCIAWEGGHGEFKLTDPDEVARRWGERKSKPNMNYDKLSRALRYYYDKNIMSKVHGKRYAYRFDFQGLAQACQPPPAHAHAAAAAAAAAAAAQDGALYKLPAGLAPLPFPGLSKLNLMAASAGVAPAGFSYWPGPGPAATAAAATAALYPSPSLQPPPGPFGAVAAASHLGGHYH
The settings on record: protein: recombinant; tags: N-terminal GST; dsDNA, one strand shown. An outline of the steps: as §1

In assay [11] the target is ETV5 (Homo sapiens, UniProt P41161 1-510). Conditions: protein: recombinant; tags: N-terminal GST; dsDNA, one strand shown. An outline of the steps: as §1
For assay [12], the target named is HSF1 (Homo sapiens, UniProt Q00613 1-529). Conditions: protein: recombinant; tags: N-terminal GST; chain copies: 3; dsDNA, one strand shown. The gist of the method: as §1
Assay [13] has as its target T8, SPIC (Homo sapiens, UniProt Q8N5J4 1-248).
T8 sequence: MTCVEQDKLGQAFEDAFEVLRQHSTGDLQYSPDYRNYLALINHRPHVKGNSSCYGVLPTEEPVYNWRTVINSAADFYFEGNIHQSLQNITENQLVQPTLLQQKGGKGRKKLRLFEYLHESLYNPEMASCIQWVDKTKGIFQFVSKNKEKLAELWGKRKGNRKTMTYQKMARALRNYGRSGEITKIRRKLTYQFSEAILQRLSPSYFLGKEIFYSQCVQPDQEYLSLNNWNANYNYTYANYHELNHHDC
The settings on record: protein: recombinant; tags: N-terminal GST; dsDNA, one strand shown. The gist of the method:
as §1

Assay [14] has as its target ELF4 (Homo sapiens, UniProt Q99607 1-663). The settings on record: protein: recombinant; tags: N-terminal GST; dsDNA, one strand shown. An outline of the steps: as §1
Assay [15] has as its target T9, ELK4 (Homo sapiens, UniProt P28324-2 1-405).
T9 sequence: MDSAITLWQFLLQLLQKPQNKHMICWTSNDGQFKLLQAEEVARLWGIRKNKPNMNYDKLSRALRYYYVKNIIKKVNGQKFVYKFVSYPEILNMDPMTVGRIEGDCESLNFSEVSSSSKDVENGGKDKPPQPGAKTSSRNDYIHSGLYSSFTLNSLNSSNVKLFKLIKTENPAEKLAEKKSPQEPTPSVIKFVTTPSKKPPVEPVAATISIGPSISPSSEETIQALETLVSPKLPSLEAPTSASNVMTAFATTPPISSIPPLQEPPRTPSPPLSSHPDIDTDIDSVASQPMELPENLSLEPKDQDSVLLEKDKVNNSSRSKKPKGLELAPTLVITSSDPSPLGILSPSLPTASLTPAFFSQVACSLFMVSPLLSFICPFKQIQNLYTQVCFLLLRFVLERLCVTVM
The settings on record: protein: recombinant; tags: N-terminal GST; dsDNA, one strand shown. An outline of the steps:
as §1

Assay [16] concerns the target T10, ETV2 (Homo sapiens, UniProt O00321 1-342).
T10 sequence: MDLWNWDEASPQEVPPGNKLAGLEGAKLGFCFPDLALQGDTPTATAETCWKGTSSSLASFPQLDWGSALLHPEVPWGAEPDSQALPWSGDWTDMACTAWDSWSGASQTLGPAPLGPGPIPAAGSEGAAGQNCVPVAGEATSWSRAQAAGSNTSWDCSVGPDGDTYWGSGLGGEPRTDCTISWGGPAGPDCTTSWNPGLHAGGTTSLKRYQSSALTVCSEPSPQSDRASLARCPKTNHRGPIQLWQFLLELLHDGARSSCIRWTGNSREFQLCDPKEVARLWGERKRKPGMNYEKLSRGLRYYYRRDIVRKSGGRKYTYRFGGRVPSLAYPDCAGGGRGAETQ
Conditions: protein: recombinant; tags: N-terminal GST; dsDNA, one strand shown. The gist of the method:
as §1

In assay [17] the target is T11, ELF3 (Homo sapiens, UniProt P78545 1-371).
T11 sequence: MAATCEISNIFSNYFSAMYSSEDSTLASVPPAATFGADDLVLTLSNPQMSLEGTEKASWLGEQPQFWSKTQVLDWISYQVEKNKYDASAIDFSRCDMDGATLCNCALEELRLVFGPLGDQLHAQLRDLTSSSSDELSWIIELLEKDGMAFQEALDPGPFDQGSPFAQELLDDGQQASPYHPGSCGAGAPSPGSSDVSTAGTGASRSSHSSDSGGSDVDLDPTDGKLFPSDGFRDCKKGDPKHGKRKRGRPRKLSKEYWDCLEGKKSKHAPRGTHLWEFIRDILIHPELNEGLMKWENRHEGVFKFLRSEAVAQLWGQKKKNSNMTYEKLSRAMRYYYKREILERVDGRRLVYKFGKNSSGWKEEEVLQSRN
The settings on record: protein: recombinant; tags: N-terminal GST; dsDNA, one strand shown. An outline of the steps: as §1

The target in assay [18] is CRX (Homo sapiens, UniProt O43186 1-299). The settings on record: protein: recombinant; tags: N-terminal GST; dsDNA, one strand shown. The gist of the method:
as §1

Assay [19] addresses ETV1 (Homo sapiens, UniProt P50549 1-477). Conditions: protein: recombinant; tags: N-terminal GST; dsDNA, one strand shown. An outline of the steps:
as §1

ETV5, sequence (P41161 whole entry): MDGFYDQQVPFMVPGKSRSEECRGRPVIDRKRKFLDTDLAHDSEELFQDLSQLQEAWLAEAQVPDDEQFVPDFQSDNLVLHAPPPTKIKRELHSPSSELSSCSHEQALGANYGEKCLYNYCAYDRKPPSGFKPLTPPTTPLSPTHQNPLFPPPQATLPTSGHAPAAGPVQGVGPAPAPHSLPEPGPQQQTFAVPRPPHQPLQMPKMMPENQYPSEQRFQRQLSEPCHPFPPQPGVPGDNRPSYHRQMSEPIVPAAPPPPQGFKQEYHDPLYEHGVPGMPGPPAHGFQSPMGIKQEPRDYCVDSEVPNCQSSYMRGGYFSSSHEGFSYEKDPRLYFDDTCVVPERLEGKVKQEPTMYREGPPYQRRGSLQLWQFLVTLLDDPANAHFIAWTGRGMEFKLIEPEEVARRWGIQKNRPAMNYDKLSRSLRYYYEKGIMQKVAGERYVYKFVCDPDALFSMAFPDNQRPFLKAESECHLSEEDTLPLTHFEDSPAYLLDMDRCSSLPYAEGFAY
ELF4, sequence (Q99607 whole entry): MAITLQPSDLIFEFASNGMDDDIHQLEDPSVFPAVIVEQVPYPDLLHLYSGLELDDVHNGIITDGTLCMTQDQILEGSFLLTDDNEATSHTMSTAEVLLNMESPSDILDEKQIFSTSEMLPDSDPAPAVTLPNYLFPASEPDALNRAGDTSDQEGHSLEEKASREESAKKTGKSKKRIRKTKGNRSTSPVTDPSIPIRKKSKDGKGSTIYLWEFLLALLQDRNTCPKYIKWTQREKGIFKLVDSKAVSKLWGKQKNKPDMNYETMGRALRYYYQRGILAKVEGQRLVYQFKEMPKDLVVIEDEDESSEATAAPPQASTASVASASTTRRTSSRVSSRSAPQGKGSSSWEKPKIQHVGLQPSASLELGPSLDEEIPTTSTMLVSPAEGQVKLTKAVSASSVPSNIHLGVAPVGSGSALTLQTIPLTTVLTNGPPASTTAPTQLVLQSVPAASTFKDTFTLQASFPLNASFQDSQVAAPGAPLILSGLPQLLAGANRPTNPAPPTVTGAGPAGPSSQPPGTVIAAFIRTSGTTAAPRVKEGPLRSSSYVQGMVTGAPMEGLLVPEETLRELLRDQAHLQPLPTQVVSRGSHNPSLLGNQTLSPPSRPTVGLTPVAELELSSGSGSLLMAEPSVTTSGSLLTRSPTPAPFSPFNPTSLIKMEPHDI
ETV1, sequence (P50549 whole entry): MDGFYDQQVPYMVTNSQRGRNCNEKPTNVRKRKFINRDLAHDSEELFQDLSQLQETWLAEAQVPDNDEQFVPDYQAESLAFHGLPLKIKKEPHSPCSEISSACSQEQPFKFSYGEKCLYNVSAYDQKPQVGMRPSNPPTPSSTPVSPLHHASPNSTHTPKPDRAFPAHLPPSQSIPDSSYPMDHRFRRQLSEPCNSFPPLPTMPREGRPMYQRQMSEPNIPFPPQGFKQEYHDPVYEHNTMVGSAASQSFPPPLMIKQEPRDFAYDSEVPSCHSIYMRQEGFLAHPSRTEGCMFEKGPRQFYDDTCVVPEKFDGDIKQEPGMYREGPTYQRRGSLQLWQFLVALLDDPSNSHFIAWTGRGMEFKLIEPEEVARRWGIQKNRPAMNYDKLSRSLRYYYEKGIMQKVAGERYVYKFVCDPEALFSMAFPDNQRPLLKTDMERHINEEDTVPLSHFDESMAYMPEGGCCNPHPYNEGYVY
SPIB, sequence (Q01892 whole entry): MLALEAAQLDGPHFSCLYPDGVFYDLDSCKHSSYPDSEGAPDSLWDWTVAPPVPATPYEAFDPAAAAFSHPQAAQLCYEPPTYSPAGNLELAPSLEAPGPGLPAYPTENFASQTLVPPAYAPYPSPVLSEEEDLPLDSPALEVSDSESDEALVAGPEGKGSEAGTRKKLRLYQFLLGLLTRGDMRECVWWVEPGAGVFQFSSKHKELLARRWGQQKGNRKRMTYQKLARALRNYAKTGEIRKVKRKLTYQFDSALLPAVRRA
HSF1, sequence (Q00613 whole entry): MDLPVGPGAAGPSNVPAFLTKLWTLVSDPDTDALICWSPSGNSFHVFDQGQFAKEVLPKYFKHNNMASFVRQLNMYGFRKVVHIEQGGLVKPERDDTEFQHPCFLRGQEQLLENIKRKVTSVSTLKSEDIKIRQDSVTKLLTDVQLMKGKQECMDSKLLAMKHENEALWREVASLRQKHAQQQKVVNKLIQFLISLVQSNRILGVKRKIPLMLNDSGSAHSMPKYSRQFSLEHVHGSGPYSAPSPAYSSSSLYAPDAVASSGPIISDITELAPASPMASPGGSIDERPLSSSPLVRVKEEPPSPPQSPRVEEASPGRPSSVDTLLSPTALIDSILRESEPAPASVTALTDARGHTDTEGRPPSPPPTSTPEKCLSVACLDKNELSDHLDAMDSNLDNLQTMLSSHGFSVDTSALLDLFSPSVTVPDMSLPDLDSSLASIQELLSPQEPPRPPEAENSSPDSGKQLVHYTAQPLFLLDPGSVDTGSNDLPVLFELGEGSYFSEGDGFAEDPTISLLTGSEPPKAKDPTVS
ELF1, sequence (P32519 whole entry): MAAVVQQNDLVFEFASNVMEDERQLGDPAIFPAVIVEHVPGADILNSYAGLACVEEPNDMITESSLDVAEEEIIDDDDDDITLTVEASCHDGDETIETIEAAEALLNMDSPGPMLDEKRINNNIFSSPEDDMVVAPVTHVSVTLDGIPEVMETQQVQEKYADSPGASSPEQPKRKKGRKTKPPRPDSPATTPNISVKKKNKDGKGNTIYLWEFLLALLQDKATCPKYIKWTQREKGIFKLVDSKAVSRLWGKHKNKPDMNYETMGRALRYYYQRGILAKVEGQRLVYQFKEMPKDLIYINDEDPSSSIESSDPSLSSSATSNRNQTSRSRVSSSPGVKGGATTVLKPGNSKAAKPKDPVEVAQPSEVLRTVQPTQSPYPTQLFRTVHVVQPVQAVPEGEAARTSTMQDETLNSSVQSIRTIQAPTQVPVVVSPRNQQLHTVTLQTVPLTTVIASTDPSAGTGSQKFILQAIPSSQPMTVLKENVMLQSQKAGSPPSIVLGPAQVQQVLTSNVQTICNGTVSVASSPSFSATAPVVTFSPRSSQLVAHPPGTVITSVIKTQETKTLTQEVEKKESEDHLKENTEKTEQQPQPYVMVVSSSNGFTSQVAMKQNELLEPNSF
CRX, sequence (O43186 whole entry): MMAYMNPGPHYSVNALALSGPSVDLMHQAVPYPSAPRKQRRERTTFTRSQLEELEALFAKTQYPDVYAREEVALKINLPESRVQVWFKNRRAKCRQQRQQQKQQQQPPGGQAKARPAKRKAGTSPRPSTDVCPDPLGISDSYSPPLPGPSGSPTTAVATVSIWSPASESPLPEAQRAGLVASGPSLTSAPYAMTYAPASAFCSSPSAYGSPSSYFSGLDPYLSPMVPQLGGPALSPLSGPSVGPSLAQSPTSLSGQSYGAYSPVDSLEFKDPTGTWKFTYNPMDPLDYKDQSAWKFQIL

TGTTTA: the binding signal was 1.2 fold enrichment (6-mer frequency, TF over GST control) in assay [1]; 1.09 fold enrichment (6-mer frequency, TF over GST control) in assay [2]; 1.18 fold enrichment (6-mer frequency, TF over GST control) in assay [3]; 1.17 fold enrichment (6-mer frequency, TF over GST control) in assay [4]; 1.13 fold enrichment (6-mer frequency, TF over GST control) in assay [5]; 1.19 fold enrichment (6-mer frequency, TF over GST control) in assay [6]. Further, the binding signal was 1.12 fold enrichment (6-mer frequency, TF over GST control) in [7]; 1.21 fold enrichment (6-mer frequency, TF over GST control) in [8]; 1.2 fold enrichment (6-mer frequency, TF over GST control) in [9]; 1.12 fold enrichment (6-mer frequency, TF over GST control) in [10]; 1.19 fold enrichment (6-mer frequency, TF over GST control) in assay [11]; 1.12 fold enrichment (6-mer frequency, TF over GST control) in assay [12]. Besides, the binding signal was 1.05 fold enrichment (6-mer frequency, TF over GST control) in [13]; 1.11 fold enrichment (6-mer frequency, TF over GST control) in assay [14]; 1.25 fold enrichment (6-mer frequency, TF over GST control) in assay [15]; 1.04 fold enrichment (6-mer frequency, TF over GST control) in [16]; 1.22 fold enrichment (6-mer frequency, TF over GST control) in [17]; 1.25 fold enrichment (6-mer frequency, TF over GST control) in assay [18]. The binding signal in [19] is 1.09 fold enrichment (6-mer frequency, TF over GST control).
